The sequences below were run against PUM1 PUF domain R3-FFS (Homo sapiens, UniProt Q14671 828-1176, C935F;R936F;Q939S) (assay: yeast three-hybrid, YBZ-1, SC-Leu-His + 0.5 mM 3-AT, 4 days). Conditions: tags: N-Gal4 AD-HA kept; label: inside an RPR1-promoter hybrid RNA with tandem MS2 sites; ssRNA.
Chain of PUM1 PUF domain R3-FFS (Q14671 828-1176 C935F/R936F/Q939S): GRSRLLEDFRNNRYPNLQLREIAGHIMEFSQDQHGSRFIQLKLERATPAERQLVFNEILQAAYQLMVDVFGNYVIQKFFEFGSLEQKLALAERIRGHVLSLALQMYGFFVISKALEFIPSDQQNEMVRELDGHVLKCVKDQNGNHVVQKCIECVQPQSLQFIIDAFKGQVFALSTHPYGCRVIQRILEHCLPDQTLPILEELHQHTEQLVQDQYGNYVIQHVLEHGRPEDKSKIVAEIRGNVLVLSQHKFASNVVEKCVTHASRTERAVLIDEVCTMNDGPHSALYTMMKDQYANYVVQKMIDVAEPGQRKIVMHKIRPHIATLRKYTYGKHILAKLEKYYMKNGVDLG
Outline: (§1)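 The interaction score is the logarithmic change in variant frequency from input to selection. It uses log2, with a pseudocount of 1 for absent variants, and frequencies came from PCR-amplified, Illumina-sequenced repeat regions. The libraries were Pumilio-1 PUF domains randomized at the three base-contacting residues per repeat, co-expressed with matching RNA elements in strain YBZ-1 (LexA–MS2 coat fusion, HIS3 reporter). Plating lasted four days on SC-Leu (input) or SC-Leu-His + 0.5 mM 3-AT (selection).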
“GGCUAGAACUAGUGGAUCCCCCGGCGCCCGGCGGCUCGAGCCCGGGUAAGUGUAAUUAGUCUGCAUGCCGCCGGGCGCCAUGCCUGCAGGUCGACUCUAGAAAACAUG” was tested, and the binding signal was 5.05 log2 enrichment (interaction score). With “GGCUAGAACUAGUGGAUCCCCCGGCGCCCGGCGGCUCGAGCCCGGGUAAGUGUAAGUAGUCUGCAUGCCGCCGGGCGCCAUGCCUGCAGGUCGACUCUAGAAAACAUG” the binding signal was 6.93 log2 enrichment (interaction score). For “GGCUAGAACUAGUGGAUCCCCCGGCGCCCGGCGGCUCGAGCCCGGGUAAGUGUAAAUAGUCUGCAUGCCGCCGGGCGCCAUGCCUGCAGGUCGACUCUAGAAAACAUG”, the binding signal was 3.99 log2 enrichment (interaction score).

These sequences were tested against PUM1 PUF domain R4-WAS (Homo sapiens, UniProt Q14671 828-1176, N971W;H972A;Q975S) in the same assay as above. Conditions: tags: N-Gal4 AD-HA kept; label: inside an RPR1-promoter hybrid RNA with tandem MS2 sites; ssRNA.
Chain of PUM1 PUF domain R4-WAS (Q14671 828-1176 N971W/H972A/Q975S): as the sequence (Q14671 828-1176 C935F/R936F/Q939S) above, with F108C, F109R, S112Q, N144W, H145A, Q148S counted along it
Outline: as §1
“GGCUAGAACUAGUGGAUCCCCCGGCGCCCGGCGGCUCGAGCCCGGGUAAGUGUACAUAGUCUGCAUGCCGCCGGGCGCCAUGCCUGCAGGUCGACUCUAGAAAACAUG” was tested, and the binding signal was 3.76 log2 enrichment (interaction score). “GGCUAGAACUAGUGGAUCCCCCGGCGCCCGGCGGCUCGAGCCCGGGUAAGUGUAUAUAGUCUGCAUGCCGCCGGGCGCCAUGCCUGCAGGUCGACUCUAGAAAACAUG” was tested, and the binding signal was 4.67 log2 enrichment (interaction score). “GGCUAGAACUAGUGGAUCCCCCGGCGCCCGGCGGCUCGAGCCCGGGUAAGUGUAAAUAGUCUGCAUGCCGCCGGGCGCCAUGCCUGCAGGUCGACUCUAGAAAACAUG” was tested, and the binding signal was 2.5 log2 enrichment (interaction score).

Reference: PMC8384837, “Expanding the binding specificity for RNA recognition by a PUF domain”
